In PubChem BioAssay (NCI):
This is part of a sample that, as a whole, favours compounds with a hit. Of some 79,000 tested, about 15% had one in any assay. Unmarked numbers belong to inactive results. No stated cut-off is given here; in the data, active means growth inhibition above about 70%; inactive means the rest.

experiment: NCI Yeast Anticancer Drug Screen. Data for the sgs1 mgt1 strain (AID 161);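 further: 0% = growth of cultures given vehicle only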; details: S. cerevisiae sgs1 mgt1 strain, at 50.0 µM, stronger effect = higher value
In short: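 This yeast growth screen uses a strain with defined DNA-repair lesions; compound-treated growth is compared with vehicle-treated growth.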

SMILES	growth inhibition
Cc1cc(OCCO)cc(C)c1Cl	-16.4%
CC(C)CCOC(=O)c1ccccc1	-34.1%
COC(=O)/C=C/C(=O)NC(N)=O	-22.1%
O=[N+]([O-])c1ccc(O)c(S(=O)(=O)O)c1	7.65%
O=c1cc(-c2ccccc2)[nH]c(=S)[nH]1	8.65%
CC(C)C1CCCCC1O (stereo not drawn)	-11.5%
CCOc1ccc(Br)cc1/C=N\N=C\c1cc(Br)ccc1OCC	-1.65%
CCCNC(=O)c1ccc(S(N)(=O)=O)cc1	-13.2%
O=C(O)CNC(=O)c1ccccc1	-25.6%
O=C(O)CCC(NC(=O)OCc1ccccc1)C(=O)O (stereo not drawn)	-8.45%
O=C(N/N=C/c1ccccc1O)Nc1nn[nH]n1	16.1%
CC1CCC(C(=O)O)N1 (stereo not drawn)	1.7%
CCCCNC1(C#N)CCN(Cc2ccccc2)CC1	-5.9%
O=C1OC(=O)C2C1C1(Cl)C(Cl)=C(Cl)C2(Cl)C2C(=O)OC(=O)C21 (stereo not drawn)	17.9%
O=C(O)C(Cc1ccccc1)C(=O)O	-27.7%
CC(C)=NNc1ccc([N+](=O)[O-])cc1[N+](=O)[O-]	8.3%
O=c1[nH]n(-c2ccccc2)c(=O)cc1Cl	-4%
C=CCc1cc(C(C)=O)cc(OC)c1O	5.7%
